Data: PubChem BioAssay (Tox21)
Results filed as inconclusive are left out. The source made the active and inactive calls. Unless noted, calls come from the whole dose curve; as a rule, active = well fitted curve in the direction sought with a large enough effect in the repeat runs; inconclusive = weak or mixed curves; inactive = no such curve, though single readings can be large; an effect the other way counts as inactive or inconclusive.

Experiments:
[1] = qHTS assay to identify small molecule antagonists of the estrogen related receptor (ERR) signaling pathway from Tox21 library - cell viability counter screen (AID 1224834); note: nearly all actives have a fitted effect of over 30% in size
Method in brief: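 Cytotoxicity of test substances is gauged in the same ERR cells used for the antagonist screen, after 17.5 h of compound treatment at 37 C, by CellTiter-Fluor fluorescence measured after 30 min.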

[2] = target: Luciferin 4-monooxygenase (Photinus pyralis) (UniProt P08659); assay: qHTS assay to identify small molecule inhibitors of firefly luciferase (AID 1224835); note: nearly all actives have a fitted effect of over 25% in size
Method in brief: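 Quantitative HTS format; KM concentrations of both substrates. Purified P. pyralis FLuc activity quantified from luminescence images.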

[3] = qHTS assay to identify small molecule agonists of the constitutive androstane receptor (CAR) signaling pathway - cell viability counter screen (AID 1224836); note: nearly all actives have a fitted effect of over 45% in size
Method in brief: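 Multiplexed viability check: HepG2-CYP2B6-hCAR cells, 15-point compound dosing, 0.75 uM PK11195 final, 23 h at 37 C, CellTiter-Fluor fluorescence.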

[4] = qHTS assay to identify small molecule antagonists of the constitutive androstane receptor (CAR) signaling pathway - cell viability counter screen (AID 1224837); note: nearly all actives have a fitted effect of over 45% in size
Method in brief: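 Multiplexed cytotoxicity read-out for the CAR antagonist screen: double-stable HepG2-CYP2B6-hCAR cells co-treated with 50 nM CITCO (final) and compound over 15 concentrations, incubated 23 hr, then assessed by CellTiter-Fluor fluorescence.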

[5] = target: Nuclear receptor subfamily 1 group I member 3 (Homo sapiens) (UniProt Q14994); assay: qHTS assay to identify small molecule antagonists of the constitutive androstane receptor (CAR) signaling pathway (AID 1224838); note: nearly all actives have a fitted effect of over 40% in size
Method in brief: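 Compounds were titrated across 15 concentrations onto HepG2 cells double-stably expressing hCAR and a CYP2B6-2.2kb reporter, together with 50 nM CITCO (final). After 24 h at 37 C, luciferase activity was measured by luminescence.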

[6] = target: Nuclear receptor subfamily 1 group I member 3 (Homo sapiens) (UniProt Q14994); assay: qHTS assay to identify small molecule agonists of the constitutive androstane receptor (CAR) signaling pathway (AID 1224839);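 note: HepG2 cells stably carrying human CAR and a CYP2B6 luciferase reporter; nearly all actives have a fitted effect of over 15% in size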
Method in brief: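 Using human hepatoma HepG2 cells engineered with hCAR and a CYP2B6-2.2kb reporter, 15-concentration compound series were incubated 24 h alongside PK11195 at 0.75 uM final, with luminescence quantified afterwards.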

[7] = qHTS assay to identify small molecule antagonists of the estrogen related receptor signaling pathway with the pleiotropic PPARgamma coactivator (PGC) from Tox21 10K library - cell viability counter screen (AID 1224840; active = well fitted cell-killing curve with a large enough effect in the repeat runs, not every such curve was filed as active; note: nearly all actives have a fitted effect of over 40% in size)
Method in brief: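 Step one, plate 2,000 PGC/ERR cells per well; step two, incubate 6 h at 37 C/5% CO2; step three, pin-transfer compounds; step four, incubate 17.5 h; step five, add CellTiter-Fluor and read fluorescence after 30 min.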

[8] = qHTS assay to identify small molecule antagonists of the estrogen related receptor signaling pathway with the pleiotropic PPARgamma coactivator (PGC) from Tox21 10K library (AID 1224841; call rule not given here; note: actives are mostly falling curves and most rising ones were filed inactive; nearly all actives have a fitted effect of over 50% in size)
Method in brief: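 Antagonism in this quantitative HTS is taken from loss of luciferase signal in PGC/ERR cells. Cells (2,000/well) are treated with compounds in DMSO after a 6 h settling period and read by One-Glo luminescence after 18 h.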

[9] = qHTS assay to identify small molecule agonists of the estrogen related receptor signaling pathway with the pleiotropic PPARgamma coactivator (PGC) from Tox21 10K library (AID 1224842); note: nearly all actives have a fitted effect of over 15% in size
Method in brief: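 PGC/ERR reporter cells (NTP line) were seeded 2,000 per well, rested 6 h at 37 C/5% CO2, then pin-dosed with compounds in DMSO for 18 h at 37 C; luciferase read by One-Glo luminescence after 30 min at room temperature.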

[10] = target: Thyrotropin receptor (Homo sapiens) (UniProt P16473); assay: qHTS assay to identify small molecule agonists of the thyroid stimulating hormone receptor (TSHR) signaling pathway (AID 1224843; calls by dose curve; note: nearly all actives have a fitted effect of over 45% in size)
Method in brief: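 Cell line HEK293 with TSHR; density 800/well. Exposure 30 min RT. Readout HTRF cAMP (cAMP-d2/anti-cAMP-cryptate), 1 h RT before reading.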

[11] = qHTS assay to identify small molecule agonists of the hypoxia (HIF-1) signaling pathway - cell viability counter screen (AID 1224844; calls by dose curve; note: nearly all actives have a fitted effect of over 50% in size)
Method in brief: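 Tox21 10K compounds were added to HRE-bla ME-180 cells (0.5% dialyzed FBS) and incubated 17 hrs at 37C; ATP-based CellTiter-Glo luminescence then reported cell viability in the same wells.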

[12] = qHTS assay to identify small molecule agonists of H2AX (AID 1224845; active = well fitted activation curve with a large enough effect in the signal ratio in the repeat runs, not every such curve was filed as active; the % refers to the signal ratio)
Method in brief: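 Wild-type CHO-K1 cells plated overnight, then exposed 3 hr at 37C to compounds at 15 concentrations (0.76% DMSO). Lysed, then HTRF anti-pH2AX(S139)-cryptate/anti-H2AX-d2 detection after 24 hr at room temperature; emissions 665 and 620 nm.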

[13] = qHTS assay to identify small molecule agonists of the hypoxia (HIF-1) signaling pathway (AID 1224846; active = well fitted activation curve with a large enough effect in the signal ratio in the repeat runs, not every such curve was filed as active; the % refers to the signal ratio)
Method in brief: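 Steps: seed ME-180 HRE-bla cells (2,000/well, 0.5% dialyzed FBS); incubate 5 hrs at 37C; pin-transfer compounds or DMSO; incubate 17 hrs; add LiveBLAzer B/G substrate CCF4-AM; measure reporter activation by FRET.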

[14] = qHTS assay to identify small molecule agonists of H2AX - cell viability counter screen (AID 1224847; calls by dose curve; note: top concentration of the series differs between compounds; nearly all actives have a fitted effect of over 30% in size)
Method in brief: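 After overnight plating of 1000 CHO-K1 cells per well, a 15-concentration compound series was applied for 3 hr at 37C. Luminescence from CellTiter-Glo, read following 30 min at room temperature, reflected cell viability.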

[15] = qHTS assay to identify small molecule antagonists of the estrogen related receptor (ERR) signaling pathway from Tox21 library (AID 1224848); note: nearly all actives have a fitted effect of over 50% in size
Method in brief: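 Screening used an ERR reporter line supplied by NTP, exposed for 18 h at 37 C to library compounds delivered in DMSO. Signal was luciferase luminescence developed with ONE-Glo at room temperature for 30 min.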

[16] = qHTS assay to identify small molecule agonists of the estrogen related receptor (ERR) signaling pathway from Tox21 library (AID 1224849; calls by dose curve; note: nearly all actives have a fitted effect of over 15% in size); details: ERR reporter cell line, ONE-Glo luciferase, 18 h; at 92.4 µM (top of the series) unless noted
Method in brief: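 Agonist signal is luciferase luminescence from an ERR reporter cell line treated 18 h at 37 C with DMSO-dissolved compounds, read 30 min after ONE-Glo addition at room temperature.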

[17] = qHTS RealTime-Glo MT Cell Viability Assay in HepG2 cells - 24 hour (AID 1224867); note: nearly all actives have a fitted effect of over 50% in size
Method in brief: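 HepG2 suspension premixed with RealTime-Glo reagents is plated at 600 cells per well and left 5 h at 37 C/5% CO2. Compounds in DMSO then go in, and bioluminescence reflecting viable cell number is recorded over 40 h.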

[18] = qHTS RealTime-Glo MT Cell Viability Assay in HEK293 cells - 32 hour (AID 1224868)
Method in brief: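 Reads taken at 0, 8, 16, 24, 32 and 40 h from the same wells. HEK293 cells (600/well) carried RealTime-Glo reagents from seeding, with compound added after a 5 h settle at 37 C.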

[19] = A CellTox Green Cytotoxicity Assay to monitor cytotoxicity in HEK293 cells - 0 hour (AID 1224869); note: nearly all actives have a fitted effect of over 50% in size
Method in brief: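 Cytotoxicity was tracked continuously in HEK293 cells by a DNA-binding dye excluded from viable cells. Compounds were transferred in DMSO 5 h after seeding; fluorescence was recorded at intervals up to 40 h.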

[20] = qHTS RealTime-Glo MT Cell Viability Assay in HepG2 cells - 40 hour (AID 1224870); note: nearly all actives have a fitted effect of over 50% in size
Method in brief: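 HepG2 cells mixed with RealTime-Glo MT reagents (NanoLuc plus cell-permeant prosubstrate) were seeded at 600 cells/well, incubated 5 h at 37 C/5% CO2, then pinned with compounds in DMSO; nonlytic luminescence tracked viability during 40 h treatment.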
% is set by controls: 0 for no effect and ±100 for the full control effect.

Sequence of Luciferin 4-monooxygenase (Photinus pyralis) (P08659 whole entry, looked up): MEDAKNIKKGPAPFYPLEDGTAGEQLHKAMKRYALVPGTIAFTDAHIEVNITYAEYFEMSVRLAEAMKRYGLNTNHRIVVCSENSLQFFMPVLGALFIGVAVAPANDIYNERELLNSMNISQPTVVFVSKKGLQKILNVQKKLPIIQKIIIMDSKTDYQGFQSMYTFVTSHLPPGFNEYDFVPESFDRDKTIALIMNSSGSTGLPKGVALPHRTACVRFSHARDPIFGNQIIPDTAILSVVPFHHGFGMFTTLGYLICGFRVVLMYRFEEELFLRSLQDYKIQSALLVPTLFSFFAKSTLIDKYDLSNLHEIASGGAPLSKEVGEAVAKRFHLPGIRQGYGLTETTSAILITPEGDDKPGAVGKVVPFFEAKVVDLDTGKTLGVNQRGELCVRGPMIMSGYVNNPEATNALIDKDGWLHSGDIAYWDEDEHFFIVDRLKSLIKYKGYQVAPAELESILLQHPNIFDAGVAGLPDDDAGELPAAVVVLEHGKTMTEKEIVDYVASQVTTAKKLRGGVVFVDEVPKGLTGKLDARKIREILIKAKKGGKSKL
Sequence of Nuclear receptor subfamily 1 group I member 3 (Homo sapiens) (Q14994 whole entry, looked up): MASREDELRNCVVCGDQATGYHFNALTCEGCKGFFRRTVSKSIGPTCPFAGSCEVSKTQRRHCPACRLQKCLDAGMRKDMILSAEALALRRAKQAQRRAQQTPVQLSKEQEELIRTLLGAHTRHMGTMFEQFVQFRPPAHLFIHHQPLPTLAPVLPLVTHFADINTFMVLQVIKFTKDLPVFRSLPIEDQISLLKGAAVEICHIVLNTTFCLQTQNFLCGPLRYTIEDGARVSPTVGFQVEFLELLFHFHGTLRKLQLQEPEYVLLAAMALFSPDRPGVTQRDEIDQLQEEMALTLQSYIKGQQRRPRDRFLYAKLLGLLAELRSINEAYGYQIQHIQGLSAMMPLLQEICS
Sequence of Thyrotropin receptor (Homo sapiens) (P16473 whole entry, looked up): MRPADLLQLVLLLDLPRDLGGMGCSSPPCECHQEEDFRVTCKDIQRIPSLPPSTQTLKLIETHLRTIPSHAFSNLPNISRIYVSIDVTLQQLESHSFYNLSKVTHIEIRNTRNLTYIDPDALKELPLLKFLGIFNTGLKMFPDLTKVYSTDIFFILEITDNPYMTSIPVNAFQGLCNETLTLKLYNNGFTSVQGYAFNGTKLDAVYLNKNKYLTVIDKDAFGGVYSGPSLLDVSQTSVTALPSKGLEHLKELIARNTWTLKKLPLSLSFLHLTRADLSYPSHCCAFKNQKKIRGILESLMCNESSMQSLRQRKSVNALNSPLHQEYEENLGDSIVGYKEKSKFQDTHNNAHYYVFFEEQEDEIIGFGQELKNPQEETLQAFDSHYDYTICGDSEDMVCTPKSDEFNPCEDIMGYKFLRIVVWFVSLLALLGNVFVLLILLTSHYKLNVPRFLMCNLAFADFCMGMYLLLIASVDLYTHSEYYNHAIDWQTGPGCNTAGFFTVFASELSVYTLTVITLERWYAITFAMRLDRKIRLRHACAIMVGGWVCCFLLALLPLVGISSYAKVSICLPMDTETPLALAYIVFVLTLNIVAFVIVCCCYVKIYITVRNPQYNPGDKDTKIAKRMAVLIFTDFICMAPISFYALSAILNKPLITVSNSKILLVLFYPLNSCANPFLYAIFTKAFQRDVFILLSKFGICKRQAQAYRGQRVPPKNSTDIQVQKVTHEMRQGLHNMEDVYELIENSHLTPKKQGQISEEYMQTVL

CCN(CC)CCOC(=O)C(O)(c1ccccc1)c1ccccc1
inactive: Potency [1] | Potency [2] | Potency [3] | Potency [4] | Potency [5] | Potency [6] | Potency [7] | Potency [8] | Potency [9] | Potency [10] | Potency [11] | outcome [12] | outcome [13] | Potency [14] | Potency [15] | activity change, positive = activation [16] 2.32% [at 42.5 µM] | Potency [17] | Potency [18] | outcome [19] | Potency [20]

CN(C)C1CCCCC1
inactive: Potency [1] | Potency [2] | Potency [3] | Potency [4] | Potency [5] | Potency [6] | Potency [7] | Potency [8] | Potency [9] | Potency [11] | outcome [12] | outcome [13] | Potency [14] | Potency [15] | Potency [17] | outcome [19] | Potency [20]

CC(Cl)(Cl)Cl
inactive: Potency [1] | Potency [2] | Potency [3] | Potency [4] | Potency [5] | Potency [6] | Potency [7] | Potency [8] | Potency [9] | Potency [10] | Potency [11] | outcome [12] | outcome [13] | Potency [14] | Potency [15] | activity change, positive = activation [16] 4% | Potency [17] | Potency [18] | outcome [19] | Potency [20]

CCC(C)C(C)(COC(N)=O)COC(N)=O (stereo not given)
inactive: Potency [1] | Potency [2] | Potency [3] | Potency [4] | Potency [5] | Potency [6] | Potency [7] | Potency [8] | Potency [9] | Potency [10] | Potency [11] | outcome [12] | outcome [13] | Potency [14] | Potency [15] | activity change, positive = activation [16] 1.95% [at 42.5 µM] | Potency [17] | Potency [18] | outcome [19] | Potency [20]

CC1NCCOC1c1ccccc1 (stereo not given)
inactive: Potency [1] | Potency [2] | Potency [3] | Potency [4] | Potency [5] | Potency [6] | Potency [7] | Potency [8] | Potency [9] | Potency [10] | Potency [11] | outcome [13] | Potency [14] | Potency [15] | activity change, positive = activation [16] 0.163% [at 42.5 µM] | Potency [17] | Potency [18] | outcome [19] | Potency [20]

O=[N+]([O-])CCO
inactive: Potency [1] | Potency [2] | Potency [3] | Potency [4] | Potency [5] | Potency [6] | Potency [7] | Potency [8] | Potency [9] | Potency [11] | outcome [12] | outcome [13] | Potency [14] | Potency [15] | activity change, positive = activation [16] 1.1% | Potency [17] | Potency [18] | outcome [19] | Potency [20]

CCC(CC)(CNC(=O)CCCO)c1cccc(OC)c1
inactive: Potency [1] | Potency [2] | Potency [3] | Potency [4] | Potency [5] | Potency [6] | Potency [7] | Potency [8] | Potency [9] | Potency [10] | Potency [11] | outcome [12] | outcome [13] | Potency [14] | Potency [15] | activity change, positive = activation [16] 4.37% [at 42.5 µM] | Potency [17] | Potency [18] | outcome [19] | Potency [20]
